Measured values taken from PubChem BioAssay AID488862 (Broad Institute, 2010).
In all, about 340,000 compounds went through this assay and about 1,200 (0.35%) were called active. Cut-off read from the data, not from the text of the source: active = inhibition above about 52%; inactive = the rest. What follows is part of a selection rich in actives, with near analogues and random picks from the rest.

Test: inhibition of PrP 5' UTR reporter expression (AID 488862); note: 0 = median of the neutral control wells
Details: cell-based PrP 5' UTR mRNA reporter, plate reader; hits give high values; concentration not given here

SMILES	inhibition
COc1ccc(C(=O)OCC(=O)c2cc(C)n(CC3CCCO3)c2C)cc1[N+](=O)[O-] (centres undefined)	-11.7% (inactive)
CCOC(=O)c1ccc(NC(=O)C2CC(=O)Nc3nc4ccccc4n32)cc1 (centres undefined)	-13.3% (inactive)
COC(=O)c1cc(S(=O)(=O)NC2CCN(Cc3ccccc3)CC2)cn1C	-8.61% (inactive)
CCOc1ccc(NC(=O)CCCCCN2C(=O)[C@@H]3Cc4ccccc4CN3C2=O)cc1	-14.6% (inactive)
COc1ccc(C(=O)COC(=O)C(O)c2ccccc2)c(OC)c1 (centres undefined)	-34.1% (inactive)
C/C(=N\NC(=O)c1cc2c(s1)CCC(C)C2)c1cccnc1 (centres undefined)	55.4% (active)
COC(=O)c1ccccc1NC(=O)CN(Cc1ccccc1)S(C)(=O)=O	-21.1% (inactive)
O=C(NCCCN1CCOCC1)c1ccccc1NS(=O)(=O)c1ccc(Br)cc1	-22.1% (inactive)
CSc1nnc2ccc(-c3ccc(C)cc3)nn12	0.671% (inactive)
CC1CCc2sc(C(=O)N/N=C/C3CCCCC3)cc2C1 (centres undefined)	1.9% (inactive)
CCOc1ccc(N/C=C/C(=O)c2cc(OC)c(OC)c(OC)c2)cc1	-105% (inactive)
CC(C)(C)c1ccc(OC2=CS(=O)(=O)c3ccccc32)cc1	-61.3% (inactive)
C/C(=N/NC(=O)CN1CCN(S(=O)(=O)c2ccc(Br)cc2)CC1)c1ccncc1	-9.51% (inactive)
CC(C)c1ccc(/C=C/C(=O)NCCCN2CCOCC2)cc1	-9.62% (inactive)
COc1ccccc1-c1nnc2n1N=C(c1ccc(OC(F)F)c(OCC3CC3)c1)CS2	-3.8% (inactive)
CCOC(=O)N1CCN(C(=O)COCc2cc(-c3ccc4c(c3)OCO4)on2)CC1	-11.7% (inactive)
COc1ccc(OCC(=O)N2CCN(C(=O)c3cccs3)CC2)cc1	-6.1% (inactive)
O=C(NNC(=O)c1ccccc1O)c1ccccc1O	58.9% (active)
CC(=O)c1ccc(Oc2cc(C)nc(-n3nc(C)cc3C)n2)cc1	63.6% (active)
Cc1cc(Nc2ccccc2)n(C(=O)c2ccc(N)cc2)n1	67.9% (active)
COc1ccc(C(=O)Nc2cccc(/C=C(/CCC(=O)O)c3nc4ccccc4s3)c2)cc1	-8.9% (inactive)
O=C1OCC2=C1C(c1ccc(Cl)cc1)c1cc3c(cc1O2)OCO3 (centres undefined)	16.1% (inactive)
O=C(c1ccc2c(c1)C(=O)N(Cc1ccncc1)C2=O)N1CCN(S(=O)(=O)c2ccc(OC(F)(F)F)cc2)CC1	-12.7% (inactive)
O=C(NCc1ccco1)c1ccc([N+](=O)[O-])cc1Cl	-16.6% (inactive)

SMILES	inhibition
CC(=O)Nc1ccc(NC(=O)CSc2nnc(COc3ccccc3C)n2CC2CCCO2)cc1 (centres undefined)	-3.51% (inactive)
OCC1(Cc2ccccc2)CCN(Cc2cc3ccccc3o2)CC1	74.7% (active)
COc1ccc2oc(C(=O)OCC(=O)N(CC(C)C)c3c(N)n(Cc4ccccc4)c(=O)[nH]c3=O)c(C)c2c1	4.93% (inactive)
O=C(c1cc2sccc2n1Cc1ccc(F)cc1)N1CCc2ccccc21	-33% (inactive)
CS(=O)(=O)N1CCN(C(=O)c2cc3ccccc3oc2=O)CC1	-9.85% (inactive)
CC1CCCN(C(=O)CN2C(=O)c3ccccc3S2(=O)=O)C1 (centres undefined)	-26.3% (inactive)
O=C(COC(=O)c1ncc(Cl)c(Cl)c1Cl)NCc1cccs1	-15.5% (inactive)
CC(C)CC(CC(C)C)=NNC(=O)c1ccc(CSc2nncn2C)cc1	-20.2% (inactive)
CCOc1ccc(N/C=C/C(=O)c2ccccc2)cc1	-1.68% (inactive)
Cc1cc(C)nc(/N=C2\NC(=O)CC(C(=O)O)N2c2ccc(Cl)cc2Cl)n1 (centres undefined)	-13.6% (inactive)
CC(C)C(C)NC(=O)COc1nc2ccccc2nc1N(C)C1CCCCC1 (centres undefined)	-28.4% (inactive)
COc1ccccc1N1CCN(C(=O)c2ccc(Cl)c(S(=O)(=O)N3CCCC3)c2)CC1	-12.2% (inactive)
O=C(COC(=O)c1ccccc1C(=O)N1CCN(c2ccccc2)CC1)NCc1ccccc1	-7.33% (inactive)
O=C(COC(=O)C1CCCCC1)Nc1ccc([N+](=O)[O-])cc1	5.99% (inactive)
Cc1cc(NC(=O)/C=C/C(=O)N(c2ccccc2C)C(C(=O)NC2CCCC2)c2ccc(F)cc2)no1 (centres undefined)	-18% (inactive)
CC1(C)C[C@H]2C3=CCC4[C@@]5(C)CC[C@H](O)[C@](C)(CO)C5CC[C@@]4(C)[C@]3(C)C[C@@H](O)[C@@]2(CO)[C@@H](O)[C@@H]1O (some centres undefined)	-7.8% (inactive)
CC(C)(C)c1ccc(OC(=O)N2CCCCC2)cc1	-72.8% (inactive)
Cc1cc(C(=O)CCC(=O)NNC(=O)c2ccccc2O)c(C)s1	4.28% (inactive)
CCOC(=O)C1=C(N)N(c2ccc(C)cc2)C2=C(C(=O)CCC2)C1c1cccs1 (centres undefined)	-23.6% (inactive)
CC(C)C(NC(=O)OCc1ccccc1)C(=O)OCC(=O)N1C(C)CCCC1C (centres undefined)	-20.8% (inactive)
COc1ccc(OC)c(Cc2cnc3nc(N)nc(N)c3c2C)c1	65.3% (active)
CC(C)c1csc(CN2CCC(CO)(Cc3ccccc3)CC2)n1	-13.8% (inactive)
Cc1nc2c(-c3ccc(F)cc3)c(C)nn2c(C)c1CCC(=O)N1CCN(c2ccccn2)CC1	4.39% (inactive)
CCOc1ccc(Br)cc1S(=O)(=O)Nc1ccc(S(=O)(=O)Nc2cc(C)on2)cc1	-17.7% (inactive)

SMILES	inhibition
Cc1cc(NC(=O)CCC(=O)N(CC(=O)NC2CCCC2)c2ccc(F)cc2)no1	-5.73% (inactive)
CCN1CCN(c2nc(Nc3cc(OC)ccc3OC)nc(Nc3cc(OC)ccc3OC)n2)CC1	-23.7% (inactive)
CCOC(=O)c1c(C)n(C)c2ccc(OC)c(NC(=O)CN3CCC4(CC3)OCCO4)c12	-19% (inactive)
O=C(Nc1ccc(N2CCN(C(=O)C3CC3)CC2)cc1)c1cccs1	-16.9% (inactive)
Cc1nc2nc(COc3ccccc3)[nH]n2c(=O)c1Cc1ccccc1	-6.88% (inactive)
COC(=O)N1CN(C(=O)OC)CN(C(=O)OC)C1	-16.8% (inactive)
COc1cc2c(cc1OC)CN(C(=O)c1cc(=O)c3ccccc3o1)CC2	-36.4% (inactive)
COc1ccccc1C1C2=C(COC2=O)Nc2cc3c(cc21)OCO3 (centres undefined)	65.7% (active)
CCC(C)Cn1c(O)cc2nn(-c3nc4ccccc4s3)c(=O)c-2c1C (centres undefined)	92.2% (active)
COc1cccc2c1OCC(C(=O)NCc1ccc(Cl)cc1Cl)=C2	-13% (inactive)
COc1ccc(-n2c(Cc3cccn3C)nnc2SCC(=O)Nc2cc(C)cc(C)c2)cc1	6.37% (inactive)
Cc1ccc(C)c(NC(=O)COC(=O)c2nn(C)c(=O)c3ccccc23)c1	-7.85% (inactive)
CC(C)(C)C1CCc2c(sc3nc(SCC(N)=O)nc(N)c23)C1 (centres undefined)	67.4% (active)
O=C(CSc1ncnc2sccc12)NC1CCS(=O)(=O)C1 (centres undefined)	-11.1% (inactive)
CC(C)CC[n+]1ccn(C2=C([O-])c3ccccc3C(=O)/C2=N\S(=O)(=O)c2ccccc2)c1	-17.3% (inactive)
C=C(C)CSc1nc(N)c2c3c(sc2n1)CCC3	-92.1% (inactive)
COc1cc(C=NNC(=O)c2cccnc2)ccc1OC(=O)c1ccccc1F	-15.7% (inactive)
COc1cccc(CN(C)C(=O)CC23CC4CC(CC(C4)C2)C3)c1OC	-23.4% (inactive)
CCCOc1ccccc1C1CC(=O)Nc2cc3c(cc21)OCO3 (centres undefined)	-21.5% (inactive)
CCCCSCCCNC(=O)C1CCC(CNS(=O)(=O)c2ccc(NC(C)=O)cc2)CC1 (centres undefined)	-21.5% (inactive)
COc1cc([N+](=O)[O-])ccc1NC(=S)N1CCN(c2ccccn2)CC1	60.8% (active)
O=C1[C@@H](c2ccccc2)[C@@H](c2ccccc2)N1c1cccnc1	59.7% (active)
Cc1ccc(/C=C2/SC(=S)N(CCC(=O)NCCCN3CCOCC3)C2=O)cc1	-12.2% (inactive)
O=C(Nc1ccc2c(c1)OCCO2)C1CCCC1	56.5% (active)

SMILES	inhibition
COc1ccc(C2=Nn3c(nnc3-c3ccccc3OC)SC2)cc1OC1CCCC1	63.8% (active)
COc1ccc(C(=O)/C=C/Nc2ccccn2)cc1	66% (active)
O=C(O)c1cccnc1NC1CCCC1	-17.1% (inactive)
Nc1nc(SCC(=O)NCCN2CCOCC2)nc2sc3c(c12)CCC3	-29.6% (inactive)
O=C(Nc1ccc2c(c1)OCO2)C1CC1(Cl)Cl (centres undefined)	-8.25% (inactive)
COc1ccc(C23NCCN2C(=O)c2ccccc23)cc1 (centres undefined)	-5.86% (inactive)
CN1CCN(c2ccc([N+](=O)[O-])c(Sc3nc4ccccc4[nH]3)c2)CC1	-6.9% (inactive)
Cc1ccc(S(=O)(=O)N(C)CC(=O)N2CCc3ccccc32)cc1	-9.45% (inactive)
CC(=O)c1sc(NC(=O)CCN2C(=O)C3CC=CCC3C2=O)nc1-c1ccccc1 (centres undefined)	-19.1% (inactive)
CC12CCC3C(CCC4CC(=O)CCC43C)C1CC(=NO)C2=O (centres undefined)	52% (active)
CCn1c(SCC(=O)NC2CC2)nnc1-c1ccccc1OC	3.39% (inactive)
CCCn1nc(NS(=O)(=O)c2ccccc2)c2cc3cc(C)ccc3nc21	-7.37% (inactive)
CC(=O)OC1C2(CC3N4C(=O)C5(CO)SSC4(CC31O)C(=O)N5C)OC(C)C(C)(C)C2=O (centres undefined)	96.4% (active)
CC(C)(C)C1CCC(C(=O)Nc2cccnc2)CC1 (centres undefined)	-7.89% (inactive)
COc1ccc(CCNC(=O)C2CCCN2C(=O)Nc2ccccc2)cc1OC (centres undefined)	-48% (inactive)
Cc1nn2cc(-c3ccc(Cl)cc3)cnc2c1Br	-42% (inactive)
O=C(CCc1ccccc1)NCCc1cccs1	-25.9% (inactive)
Cc1ccc(C(=O)N/C(=C\c2ccc(F)cc2)C(=O)NCCN2CCOCC2)cc1	-18.5% (inactive)
Oc1ccc(N2CCN(C(=S)NCc3ccccc3)CC2)cc1	87.9% (active)
Cn1c(-c2ccccc2)c[n+]2c1CCCCC2	-9.16% (inactive)
Cc1ccsc1C(=O)OCC(=O)c1cc(C)n(CC2CCCO2)c1C (centres undefined)	78.7% (active)
COC(=O)C(C)Sc1ccc2nnc(-c3cccc(F)c3)n2n1 (centres undefined)	-8.06% (inactive)
